# OPRM1-OPRD1 inv: mu-delta opioid heterodimer inverse agonism. cell-based MOR-DOR heterodimer luminescence. inhibition, % at 9.3 µM. actives 0.21% (n = 340,000); in the data active = inhibition above about 22%, passing the limit was not always enough;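 also: 0% = cells with DMSO and 100% = wells without cells with DMSO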
# HTR5A inv ag: inverse agonist of human HTR5A in OPRM1-OPRD1 counter-screen. P47898. HTR5A cell line, luminescence, inverse agonism. inhibition, % at 9.3 µM. actives 0.083% (n = 340,000); in the data active = inhibition mostly above about 23%, no sharp cut-off; inactive = mostly below about 18%;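 also: 0% = cells with DMSO and 100% = no-cell wells with DMSO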
# Target sequence (P47898 whole entry, looked up): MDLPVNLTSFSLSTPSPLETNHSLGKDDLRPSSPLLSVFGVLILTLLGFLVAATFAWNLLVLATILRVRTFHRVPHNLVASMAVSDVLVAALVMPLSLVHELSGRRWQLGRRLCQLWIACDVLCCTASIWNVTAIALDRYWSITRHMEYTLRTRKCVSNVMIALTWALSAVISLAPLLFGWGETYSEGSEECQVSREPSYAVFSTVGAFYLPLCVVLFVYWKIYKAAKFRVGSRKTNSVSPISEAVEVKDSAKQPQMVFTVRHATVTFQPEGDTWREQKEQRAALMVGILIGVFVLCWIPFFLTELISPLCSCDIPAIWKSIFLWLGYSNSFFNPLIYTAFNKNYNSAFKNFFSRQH
# OPRM1-OPRD1 ag: agonists of human mu-delta opioid receptor heterodimerization; P35372+P41143; cells, OPRM1-OPRD1 heterodimerization, luminescence; activation, % at 9.3 µM; actives 0.3% (n = 340,000);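 also: 0% = vehicle-treated cells and 100% = reference agonist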
# HTR5A ag: HTR5A agonism, opioid heterodimer counter-screen; P47898; activation, % at 9.3 µM; HTR5A agonist assay, luminescence, cell-based; actives 0.61% (n = 340,000); AID 504692; in the data active = activation mostly above about 9.5%, no sharp cut-off; inactive = mostly below about 7.6%;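 also: 0% = cells with vehicle only and 100% = reference agonist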
# OPRM1-D1 ag cf: OPRM1-OPRD1 heterodimer agonism, confirmation; activation, % at 9.3 µM; shares compounds with OPRM1-OPRD1 ag; cells, MOR-DOR heterodimerization, luminescence complementation; AID 504904; actives 45% (n = 830);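 also: 0% = vehicle-treated cells and 100% = reference agonist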
# HTR5A ag ctr2: activates human HTR5A in OPRM1-OPRD1 agonist counter-screen; shares compounds with OPRM1-OPRD1 ag; HTR5A agonist counterscreen, cell luminescence; activation, % at 9.3 µM; actives 8% (n = 830); in the data active = activation above about 17%;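 also: 0% = vehicle-treated cells and 100% = reference agonist response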
# Active calls of the source: *; i = inactive; / = no result shown. This is a sample that favours compounds with a hit; in the whole collection about 1.1% have one here. Rule as the data show it, unless noted: active = activation above about 18%; inactive = the rest.
SMILES,OPRM1-OPRD1 inv,HTR5A inv ag,OPRM1-OPRD1 ag,HTR5A ag,OPRM1-D1 ag cf,HTR5A ag ctr2
CN(C)C(CNC(=O)c1ccc(Cl)c(S(=O)(=O)N2CCCCCC2)c1)c1ccccc1 (stereo not given),-187,-13,36*,4,1,-3
FC(F)(F)c1cnc(Nc2ccc(N3CCOCC3)cc2)c(Cl)c1,-171,-23,28*,8,8,4
COc1ccc(-c2nonc2NC(=O)c2ccco2)cc1OC,8,8,-2,-4,/,/
Cc1c(Cl)cccc1NC(=S)NCC(c1cccnc1)N(C)C (stereo not given),i,-13,474*,0,15,6
Cc1cc(/C=C2\SC(=Nc3ccccc3)NC2=O)c(C)n1-c1ccc(S(N)(=O)=O)cc1,i,-18,120*,6,140*,-2
CCOC(=O)C1(CC2CCCCO2)CCN(Cc2c(C)cc(C)cc2-n2cccn2)CC1 (stereo not given),i,-29,199*,9,267*,2
CCCC(=O)Nc1nnc(S(=O)(=O)N(CC)c2ccc(OC)cc2)s1,8,2,-2,0,/,/
CC(C)N(Cc1ccccc1)C(=O)CN1c2cccc3cccc(c23)S1(=O)=O,-94,-6,19*,2,1,2
O=C1Nc2ccc(Br)cc2/C1=C/C(=O)c1ccccc1,-80,-17,18*,4,7,0
Cc1ccccc1NC(=S)NCC(c1cccnc1)N(C)C (stereo not given),i,0,216*,0,211*,1
O=C(CN1C(=O)COc2ccc(Cl)cc21)NC1CC1,6,-11,-2,1,/,/
COc1ccc(C(C(=O)NC2CCCCC2)N(C(=O)Cc2c[nH]c3ccccc23)c2ccc(NC(C)=O)cc2)cc1OC (stereo not given),-115,-8,26*,3,83*,-2
Cc1ccc(NC(=O)NCC(c2ccccc2)N(C)C)cc1 (stereo not given),i,8,353*,-2,23*,17*
CC(=O)N1c2c(cc(Br)cc2S(=O)(=O)N2CCN(c3ccccn3)CC2)CC1C (stereo not given),10,-5,-2,4,/,/
CCOc1ccc(S(=O)(=O)Nc2cccc(C(=O)NCC(c3ccccc3)N(C)C)c2)cc1 (stereo not given),-313,2,58*,-5,52*,-3
CCOC(=O)c1c2c(n(Cc3ccccc3)c1C)C(=O)C(=O)c1ccccc1-2,-85,-32,19*,8,16,0
CC(NCCC1(Cc2ccccc2Cl)CCOC(C)(C)C1)c1cccs1 (stereo not given),-227,-13,45*,-2,6,2
Cc1cccc(-n2nc(C(=O)c3ccco3)cc(-c3nc4ccccc4[nH]3)c2=N)c1,-222,3,31*,-1,1,0
COc1ccc(N=C2C(=O)N3CCCc4cccc2c43)cc1,22,27,-5,4,/,/
O=C(OC1C2CCC1C1CN(CCc3ccccc3)CC12)c1ccccc1 (stereo not given),-109,-9,18*,3,60*,2
CC(C)Oc1ccc(CN2CCC(n3nccc3NC(=O)C3CC3)CC2)cc1,18,12,-3,5,/,/
O=C(CCN1C(=O)/C(=C\c2ccc(F)cc2)SC1=S)Nc1ccc(O)cc1,6,18,-1,3,/,/
Fc1ccc(-n2cc(CNCCc3cccnc3)c(-c3ccccc3Cl)n2)cc1,-43,9,9,-4,/,/
CC(C)c1ccccc1NC(=O)c1cccc(NC(=O)c2ccccc2)c1,-293,8,48*,-1,8,4
Cc1ccc2nc(-c3ccc(NC(=O)Cc4cccs4)cc3)[nH]c2c1,-135,18,23*,-8,18,6
SMILES,OPRM1-OPRD1 inv,HTR5A inv ag,OPRM1-OPRD1 ag,HTR5A ag,OPRM1-D1 ag cf,HTR5A ag ctr2
COC(=O)C1=C(C)N(CCCC(=O)O)C(=O)NC1c1ccccc1OS(=O)(=O)c1ccccc1[N+](=O)[O-] (stereo not given),-296,6,51*,-2,47*,5
CC(C)C(C(=O)OCC(=O)c1cccc([N+](=O)[O-])c1)N1C(=O)[C@@H]2[C@H]3CC[C@H](C3)[C@@H]2C1=O (stereo not given in full),17,-9,-3,4,/,/
COc1ccc(C(CNc2ncnc3sccc23)N(C)C)cc1OC (stereo not given),-154,0,20*,0,0,25*
O=C(NCCO)c1nc(C(=O)c2ccccc2)c2ccccc2n1,-7,11,1,-5,/,/
CCN(C(=O)C(C)OC(=O)c1nn(-c2ccccc2C(F)(F)F)cc1O)c1ccccc1 (stereo not given),17,9,-3,-2,/,/
Cc1ccc(OCCSCc2nnc(NC(=O)Nc3cccc(Cl)c3)s2)cc1,-100,-17,19*,5,-2,0
CC1CCN(S(=O)(=O)c2ccc3c(c2)C(=NO)c2cc(S(=O)(=O)N4CCC(C)CC4)ccc2-3)CC1,-178,-4,30*,8,0,-3
CCOC(=O)c1c(NC(=O)CCl)sc(CN(C)C)c1-c1ccccc1,-4,8,1,-1,/,/
COc1ccc(NC(=O)CN(C)S(=O)(=O)c2ccc3c(c2)c(=O)n(C)c(=O)n3C)cc1,-3,18,1,-2,/,/
CCOC(=O)C1=C(Cc2ccc(F)cc2)C(=O)c2ccccc2C1=O,-100,0,18*,5,2,27*
COc1ccc(Cl)cc1NC(=O)c1nnn(CC(=O)Nc2ccc3c(c2)OCO3)c1N,-23,-16,5,4,/,/
O=S(=O)(c1c(Cl)cc(Br)cc1Cl)N1CCN(C(=S)NC2CC2)CC1,-413,1,85*,0,122*,4
C[C@H]1O[C@@H](O[C@H]2[C@@H](O)C[C@H](O[C@H]3[C@@H](O)C[C@H](O[C@H]4CC[C@@]5(C)[C@H](CC[C@@H]6[C@@H]5C[C@@H](O)[C@]5(C)[C@@H](C7=CC(=O)OC7)CC[C@]65O)C4)O[C@@H]3C)O[C@@H]2C)C[C@H](O)[C@@H]1O,-359,-94,65*,28,2,105*
O=C(Nc1ccccn1)c1cc(-c2cccnc2)nc2ccc(Br)cc12,-158,-8,33*,3,20*,10
Nn1c(-c2ccccc2Cl)nnc1-c1ccccc1Cl,-98,-10,18*,3,0,5
CCOC(=O)C1=C(C)N(Cc2ccccc2)C(=O)NC1c1ccccc1OS(=O)(=O)c1ccccc1[N+](=O)[O-] (stereo not given),-380,6,65*,-2,1,-4
Cc1cccc(-c2cc(C(=O)Nc3cccnc3)c3ccccc3n2)c1,-37,-12,5,0,/,/
Cc1ccc(Cn2c(N)c(S(=O)(=O)c3cccs3)c3nc4ccccc4nc32)cc1,-12,-7,2,3,/,/
COC(=O)c1ccc(C(=S)NCC2(N(C)C)CCCCC2)cc1,-199,-16,37*,6,3,70*
CCCCc1ccc(NC(=S)N2CCN(C)CC2)cc1,11,1,-2,0,/,/

# Screening results as filed in PubChem.
